# Reference: PubChem BioAssay
# Values without a mark were called inactive. The rule behind the calls is not given here.
# Biological target: Pantothenate synthetase (Mycobacterium tuberculosis (strain ATCC 25618 / H37Rv)) (UniProt P9WIL5)
# Experiment: Coupled enzyme confirmation of inhibitors against recombinant Mtb PanC (AID 375);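 note: 0% = full reaction with vehicle and 100% = no enzyme background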
# Settings: coupled enzyme assay; at 10 µM, active compounds read high
# Pantothenate synthetase (Mycobacterium tuberculosis (strain ATCC 25618 / H37Rv)), sequence (P9WIL5 whole entry, looked up): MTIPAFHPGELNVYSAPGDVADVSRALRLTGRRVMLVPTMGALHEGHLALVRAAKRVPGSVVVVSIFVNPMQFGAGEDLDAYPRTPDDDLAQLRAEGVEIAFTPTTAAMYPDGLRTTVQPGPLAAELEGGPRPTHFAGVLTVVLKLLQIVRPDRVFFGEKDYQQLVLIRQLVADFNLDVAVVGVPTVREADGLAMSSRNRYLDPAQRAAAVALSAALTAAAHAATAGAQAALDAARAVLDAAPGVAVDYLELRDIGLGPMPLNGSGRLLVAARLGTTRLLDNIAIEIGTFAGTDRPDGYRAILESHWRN
row,Structure (SMILES),inhibition [%]
1,OC(CNCC1COc2ccccc2O1)COCc1cccs1 (stereo not drawn),0
2,COc1ccc(OC)c(Nc2nc(-c3sc(N)nc3C)cs2)c1,0
3,CC(=O)n1cc(-c2ccncc2)c2ccccc21,0
4,CCc1cc2c(=O)n(C(C)C(=O)OC3CCCCC3)cnc2s1 (stereo not drawn),0
5,CCc1ccccc1-n1c(SCC(=O)N2CCCC2)nnc1-c1ccccn1,0
6,NC(=O)COC(=O)CNC(=O)c1ccc(Cl)cc1,0
7,CCOC(=O)N1CCC(N(CCCOC)C(=O)Nc2ccc(CC)cc2)CC1,0
8,CC1CCC2C(C1)c1sc(=O)[nH]c1SC2(C)C (stereo not drawn),2
9,Clc1ss/c(=N\c2ccccn2)c1Cl,0
10,O=C(CSc1nc2[nH]ncc2c(=O)n1-c1ccccc1Br)NCc1ccco1,1
11,CCNC(=O)C1CC(=O)N(Cc2ccc3c(c2)OCO3)C(=Nc2ccc(F)cc2)S1 (stereo not drawn),0
12,COC(=O)C1(C)NC(c2cccs2)C2C(=O)N(c3ccccc3F)C(=O)C21 (stereo not drawn),0
13,CCNCc1cc2cc(C)ccc2[nH]c1=O,0
14,O=C(Nc1nc(-c2ccncc2)cs1)C1COc2ccccc2O1 (stereo not drawn),0
15,CN1CCN(C(=O)c2ccccc2N(Cc2ccccc2)S(C)(=O)=O)CC1,0
16,O=C(CSc1ncnc2ccccc12)N1CCN(c2ccccc2)CC1,0
17,CCOCCCNC(=O)C1CCN(S(=O)(=O)N(CC(C)C)CC(C)C)CC1,0
18,COc1ccc(S(=O)(=O)Nc2ccc(S(=O)(=O)N3CCCCC3)cc2)cc1OC,0
